# Experimental data as given in PubChem BioAssay AID493012 (Sanford-Burnham Center for Chemical Genomics, 2011).
# Hit rate of the full screen: of about 330,000 compounds, about 930 (0.28%) were called active. What follows is part of a selection rich in actives, with near analogues and random picks from the rest. Values without a mark were called inactive.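 How the source made its calls: active means inhibition of at least 40% at 20 µM, with no more than 30% in the related APOBEC3A deaminase screen; inactive means the rest.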
# Molecular target: DNA dC->dU-editing enzyme APOBEC-3G (Homo sapiens) (UniProt Q9HC16)
# Assay: inhibition of human A3G ssDNA deamination – biochemical, fluorescence, single-stranded DNA substrate, uHTS, primary screen (AID 493012);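 further: plate controls were DMSO wells with A3G for no effect and wells lacking A3G enzyme for full effect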
# Conditions: recombinant A3G, ssDNA deamination FAM/TAMRA fluorescence; at 20 µM; hits give high values
# Chain of DNA dC->dU-editing enzyme APOBEC-3G (Homo sapiens) (Q9HC16 whole entry, looked up): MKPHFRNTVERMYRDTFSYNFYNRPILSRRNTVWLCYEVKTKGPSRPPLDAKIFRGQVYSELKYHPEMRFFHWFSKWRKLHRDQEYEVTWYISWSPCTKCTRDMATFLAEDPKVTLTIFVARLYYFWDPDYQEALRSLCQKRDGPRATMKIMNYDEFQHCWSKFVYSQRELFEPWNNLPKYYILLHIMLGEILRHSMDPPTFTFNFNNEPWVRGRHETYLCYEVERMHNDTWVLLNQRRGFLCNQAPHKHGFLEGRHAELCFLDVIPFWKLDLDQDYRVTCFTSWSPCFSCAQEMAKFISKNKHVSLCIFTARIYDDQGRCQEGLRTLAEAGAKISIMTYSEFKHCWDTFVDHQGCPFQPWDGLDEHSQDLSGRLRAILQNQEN
row,SMILES,inhibition
1,Cc1nnc(SCC(=O)NNC(=O)c2ccc(Cl)cc2)n1CC1CCCO1 (configuration not stated),-0.693%
2,CCC(C)NC(=O)C1c2ccccc2Oc2ccccc21 (configuration not stated),-4.18%
3,COc1cc(/C=N/n2c(C)n[nH]c2=S)ccc1OCc1ccccc1,9.64%
4,O=C(Cn1cnc([N+](=O)[O-])n1)NCCc1ccccc1,61.5% (active)
5,Cc1cccc(NC(=O)C2CCCN(C(=O)Nc3ccc(F)cc3)C2)c1C (configuration not stated),-9.22%
6,CCN(CC)CC(=O)Nc1sc2c(c1C(=O)c1ccccc1C)CCC2,1.14%
7,CCCn1c(NC(=O)C23CC4CC(CC(O)(C4)C2)C3)nc2ccccc21,-2.56%
8,Cc1ccc([N+](=O)[O-])c(OCCCNCC(C)O)c1 (configuration not stated),-8.53%
9,O=C1C=CC(=O)N1c1ccc(N2CCCCC2)cc1,56.8% (active)
10,CC1(C)C[C@H]2C3=CCC4[C@@]5(C)CC[C@H](O)[C@](C)(CO)C5CC[C@@]4(C)[C@]3(C)C[C@@H](O)[C@@]2(CO)[C@@H](O)[C@@H]1O (some centres not stated),-1.86%
11,COCCn1c(CN2CCC(Cc3ccccc3)CC2)nc2c1c(=O)n(C)c(=O)n2C,-4.86%
12,CC(C)(C)c1nnc(NC(=O)C2c3ccccc3Oc3ccccc32)s1,53.3% (active)
13,COc1ccc(OC)c(NC(=O)c2sc3nc(C)cc(C)c3c2N)c1,-11%
14,Cc1ccc(-n2c(-c3ccc(Cl)cc3)n[nH]c2=S)cc1,11.5%
15,CC1=C/C(=N\OS(=O)(=O)c2ccccc2)C=CC1=O,71.9% (active)
16,COc1cc(OC)c(NC(=O)C2CCCN2C(=O)OCc2ccccc2)cc1Cl (configuration not stated),-7.18%
17,NC(=O)C1CCN(C(=O)c2ccc(F)c(S(=O)(=O)N3CCOCC3)c2)CC1,-4.4%
18,Cc1ccnc(-n2sc3ccccc3c2=O)n1,87% (active)
19,O=C(CSc1nccc(=O)[nH]1)Nc1ccc(N2CCOCC2)c(Cl)c1,1.54%
20,S=c1[nH]nc2c3c4c(sc3ncn12)CCCC4,50.1% (active)
21,CCOc1ccc(C(=O)Nc2ccc(S(=O)(=O)Nc3cc(C)on3)cc2)cc1,-9.24%
22,COc1ccc(O)c(C(=O)c2cnc3c(c2)c(-c2ccc(F)cc2)c(C#N)c(=O)n3C)c1,-3.05%
23,Cc1ncn(C23CC4CC(CC(O)(C4)C2)C3)n1,-4.67%

row,SMILES,inhibition
1,O=C(Cc1ccc(Br)cc1)NCCc1ccccc1,-5.45%
2,CC1(C)CC(=O)C2=C(C1)N=C1SCCC(=O)N1C2c1ccc(C(F)(F)F)cc1 (configuration not stated),-0.591%
3,C=C(C)C(=O)Nc1cccc(C2=NOC3(C2)C[C@H](C(N)=O)N(C(=O)C(c2ccccc2)c2ccccc2)C3)c1 (some centres not stated),53.1% (active)
4,CN(C)c1nc(NN)nc(Nc2ccc(F)cc2)n1,-0.168%
5,Cc1ccsc1/C=N/n1c(=S)[nH]nc(C)c1=O,-0.898%
6,N#Cc1ccccc1-n1c(N)c(C(=O)N2CCCC2)sc1=S,25.4%
7,CCOC(=O)C1CCN(S(=O)(=O)c2cc(F)ccc2OC)CC1,-1.04%
8,Fc1ccc(Nc2nnns2)cc1,48.9% (active)
9,CCOC(=O)C1=C(C)Nc2sc(C(=O)c3ccc(Br)cc3)c(N)c2C1c1ccc(C(=O)OC)cc1 (configuration not stated),-6.26%
10,O=c1c2ccccc2nnn1CSc1nc2sc3c(c2c(=O)n1CC1CCCO1)CCC3 (configuration not stated),-0.082%
11,Cc1ccc(-n2c(N)c(C(=O)N3CCOCC3)sc2=S)c(C)c1,10.5%
12,S=c1[nH]nc(-c2cccs2)n1/N=C/c1cccs1,27.3%
13,Cc1cc(-c2n[nH]c(=S)n2-c2ccc(C)c(C)c2)no1,45.2% (active)
14,COC(=O)c1ccc2c(=O)n(CCN3CCOCC3)c(SCC(=O)Nc3cccc(OC)c3)nc2c1,-3.78%
15,Cc1ccc(S(=O)(=O)N2CCC(Oc3ccc(-n4cnnn4)cc3)CC2)cc1,-1.49%
16,O=C(CN1CCCCC1)Nc1ccccc1C(=O)NC1CC1,-5.07%
17,COc1ccc(CNC(=O)C(=O)N2CCC3(CC2)OCCN3S(=O)(=O)c2ccc(C)cc2)cc1,-5.73%
18,Cc1occc1-c1nnc(SCC(=O)NC2(C#N)CCCC2)n1C,-13.5%
19,CC(=O)c1c(C)[nH]c(=S)c(C#N)c1-c1ccc(F)cc1,5.87%
20,COc1ccc(/C=N/n2nnnc2N)cc1OC,-3.77%
21,COC(=O)c1cccc(N2C(=O)C3C4C=CC(CC4)C3C2=O)c1 (configuration not stated),-6.25%
22,CCOc1ccc(NC(=O)Nc2cc(C)on2)cc1,65.3% (active)
23,CC(C(=O)O)n1cnc2sc3c(c2c1=O)CCCC3 (configuration not stated),-3.08%

row,SMILES,inhibition
1,COc1cccc(NC(=O)N2CCCC2C(=O)NC2CCCCC2)c1 (configuration not stated),-7.25%
2,CCCCCCCCn1c2c(c(=N)c3c1CCC3)CCCC2,-6.25%
3,CC(=O)Nc1ccc(S(=O)(=O)NCCC(=O)N2CCN(c3ccccc3Cl)CC2)cc1,-2.43%
4,CCOC(=O)C(C)Sc1nnc(CSc2nc3nc(C)cc(C)n3n2)o1 (configuration not stated),-3.96%
5,S=c1[nH]nc(-c2cc(-c3ccsc3)n[nH]2)n1-c1ccccc1,20.5%
6,COC(=O)c1c(C)c(C)nc(N)c1C#N,-1.41%
7,O=[N+]([O-])c1ccccc1/C=N/n1c(COc2ccccc2)n[nH]c1=S,34.8%
8,CCc1ccc2nc3sc(C(=O)Nc4nnc(CC)s4)c(N)c3cc2c1,-0.825%
9,Nc1nonc1-n1nnc(C(=O)N/N=C/c2ccc(Cl)cc2)c1-c1ccc2c(c1)OCO2,1.23%
10,Fc1ccc(/C=N/n2c(COc3ccccc3)n[nH]c2=S)cc1,13.5%
11,Cc1noc(C)c1CSc1nc2cc(S(=O)(=O)N3CCOCC3)ccc2o1,45.8% (active)
12,CCC(=O)N(C)C(c1ccccc1Cl)c1nnnn1-c1c(C)cccc1C (configuration not stated),-7.17%
13,O=C(CCn1c(=O)oc2ccccc21)Nc1ccon1,-6.36%
14,Cc1sc(NC(=O)c2ccc3ncsc3c2)c(C(N)=O)c1C,-14.1%
15,Cc1n[nH]c(=S)n1/N=C/c1ccc(Br)o1,40.4% (active)
16,COc1ccc2[nH]c(=S)cc(C)c2c1,45.8% (active)
17,CCOC(=O)NC(=O)C(=CNc1cccc(OC)c1)C(=O)NC(=O)OCC,-5.67%
18,O=C(Cc1ccsc1)N1CCN(S(=O)(=O)c2cc(C(F)(F)F)cc(C(F)(F)F)c2)CC1,-3.29%
19,Cc1cc(-c2ccccc2)nc(N2CCC(C(=O)NC34CC5CC(CC(C5)C3)C4)CC2)n1,-9.15%
20,CCOc1cc(C(=S)N2CCOCC2)ccc1OS(=O)(=O)c1ccc(Br)cc1,-3.84%
21,Cn1c2ccccc2c(=O)c2c(=O)n(Cc3ccco3)c(COc3ccccc3)nc21,52.8% (active)
22,Cc1ccc(NC(=O)C2CCN(S(=O)(=O)c3ccc4c(c3)NC(=O)CO4)CC2)cc1C,-9.26%
23,CCc1nnc(NC(=O)C2CCN(C(=O)c3ccccc3C)CC2)s1,-4.15%

row,SMILES,inhibition
1,CCN(CC)C(=O)CSC(Nc1cccc(F)c1)=C(C#N)C#N,-2.9%
2,COc1cccc(NCCC(=O)c2cccc([N+](=O)[O-])c2)c1,1.63%
3,COCCN1C(=O)C(=O)/C(=C(/O)c2ccc(S(=O)(=O)N3CCOCC3)cc2)C1c1ccc(OC)c(OC)c1 (configuration not stated),-5.33%
4,CCn1cc(C(=O)NCC(=O)NC(C)(C)CO)c(=O)c2cc3c(cc21)OCO3,5.44%
5,O=C(COC(=O)c1ncc(Cl)c(Cl)c1Cl)NC1CCS(=O)(=O)C1 (configuration not stated),-7.97%
6,CCOc1ccc(Br)cc1S(=O)(=O)Nc1cccc(S(=O)(=O)N(CC)CC)c1,-8.57%
7,COc1ccc(N2CC(C(=O)NCCS(=O)(=O)N3CCN(c4ccccc4)CC3)CC2=O)cc1 (configuration not stated),-3.81%
8,Cc1ccc(NC(=O)c2sc3nc(N)c(C#N)cc3c2N)cc1,53.5% (active)
9,Cc1cc(-c2n[nH]c(=S)n2/N=C/c2ccco2)n[nH]1,44.7% (active)
10,O=c1[nH]c(CN2CCN(S(=O)(=O)c3ccc4c(c3)OCCO4)CC2)nc2sc3c(c12)CCCC3,-9.39%
11,COc1cc(/C=C/C(=O)OCC(=O)N2CCOCC2)ccc1OCC#N,-3.2%
12,Brc1ccc(C2CC(c3ccccc3)=Nc3ccccc3N2)cc1 (configuration not stated),-3.13%
13,Nc1c(NCCc2ccccc2)c2ccccc2oc1=O,-2.86%
14,Cc1ccccc1N1CC(C(=O)Nc2ccc3c(c2)OCO3)CC1=O (configuration not stated),-5.81%
15,CC(=O)N1C(=O)/C(=C2\SC(=S)N(NC(=O)c3ccc(O)cc3)C2=O)c2ccccc21,1.88%
16,O=S(=O)(N/N=C\c1cccn1-c1ccccc1)c1ccc2ccccc2c1,-6.33%
17,COc1ccc(N2C(=O)CC(SC(C)C)C2=O)cc1 (configuration not stated),-8.49%
18,CCCCCC(O)c1cccc(OCc2ccc3ccccc3n2)c1 (configuration not stated),-6.99%
19,CCOC(=O)C1=C(N)N2C(=O)C(C)SC2=C(C(=O)OCC)C1c1cc(OC)c(OC)c(OC)c1 (configuration not stated),-2.88%
20,COc1ccc(C2CC(c3ccc([N+](=O)[O-])cc3)=NN2C(C)=O)cc1 (configuration not stated),1.76%
21,S=c1[nH]nc(NCCc2ccccc2)s1,43.1% (active)
22,CC(C)C1Nc2c(C(=O)O)cccc2C(Nc2ccccc2C(=O)O)C1(C)C (configuration not stated),3.35%
23,CC(C)CCNC(=O)C1CCC(CNc2c(N3CCC(C)CC3)c(=O)c2=O)CC1 (configuration not stated),-1.82%
